The test system of one assay is IL-6-GFP PC-9GR. Description: cell viability (CCK-8 OD) relative to DMSO control (fraction of control); higher = more viable cells. Particulars: compound concentration: 10 uM; treatment time: 48 h. In short, it runs like this:
(§1)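 Compounds from a purchased library of 510 were each tested at a final 10 μM for 48 h on PC-9 and PC-9GR lung cancer cells plated at 3000 cells/well in 96-well plates. These cells overexpressed IL-6-GFP from a lentiviral construct. Viability came from CCK-8 absorbance, given as the optical density of each well over that of the vehicle control well, across independent replicates numbering two.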

The next assay relates to IL-6-GFP PC-9. The description is as above. Particulars: compound concentration: 10 uM; treatment time: 48 h. The method in brief:
as §1

± gives the standard deviation of the averaged measurements.

For `O=C([O-])CC(O)(CC(=O)[O-])C(=O)[O-].O=C([O-])CC(O)(CC(=O)[O-])C(=O)[O-].[BiH6+3].[K+].[K+].[K+]` [Gastrodenol], the cell viability amounted to 0.722 ± 0.25 with IL-6-GFP PC-9GR and 0.986 ± 0.29 in the assay on IL-6-GFP PC-9.

As to `CCCCCCCCCCCCCCCCCCOP(=O)([O-])OC1CC[N+](C)(C)CC1` [Perifosine (KRX-0401)], the cell viability amounted to 0.943 ± 0.084 in the assay on IL-6-GFP PC-9GR and 0.786 ± 0.059 with IL-6-GFP PC-9.

For `Cc1coc2c1C(=O)C(=O)c1c-2ccc2c1CCCC2(C)C` [Tanshinone IIA], the values for the cell viability with IL-6-GFP PC-9GR and in the assay with IL-6-GFP PC-9 were 1.37 ± 0.095 and 0.705 ± 0.19, respectively.

The record behind these values is the supplement of paper PMC8866396.
